Results taken from the supplement of paper PMC11732987, “Enantioselective OTUD7B fragment discovery through chemoproteomics screening and high-throughput optimisation” (Communications Chemistry, 2025).

What was measured:
Experiment in all cases: log2 ratio of Biotin-Ahx-Ub-VS probe labelling (fragment/DMSO); higher = less target engagement (more negative = stronger competition), active = hit call of the paper (q ≤ 0.05, log2 ratio ≤ -1)
Details in all cases: compound concentration: 200 uM; treatment time: 3 h
USP42 = target: T1, USP42 (UniProt Q9H9J4)
T1 sequence (whole entry): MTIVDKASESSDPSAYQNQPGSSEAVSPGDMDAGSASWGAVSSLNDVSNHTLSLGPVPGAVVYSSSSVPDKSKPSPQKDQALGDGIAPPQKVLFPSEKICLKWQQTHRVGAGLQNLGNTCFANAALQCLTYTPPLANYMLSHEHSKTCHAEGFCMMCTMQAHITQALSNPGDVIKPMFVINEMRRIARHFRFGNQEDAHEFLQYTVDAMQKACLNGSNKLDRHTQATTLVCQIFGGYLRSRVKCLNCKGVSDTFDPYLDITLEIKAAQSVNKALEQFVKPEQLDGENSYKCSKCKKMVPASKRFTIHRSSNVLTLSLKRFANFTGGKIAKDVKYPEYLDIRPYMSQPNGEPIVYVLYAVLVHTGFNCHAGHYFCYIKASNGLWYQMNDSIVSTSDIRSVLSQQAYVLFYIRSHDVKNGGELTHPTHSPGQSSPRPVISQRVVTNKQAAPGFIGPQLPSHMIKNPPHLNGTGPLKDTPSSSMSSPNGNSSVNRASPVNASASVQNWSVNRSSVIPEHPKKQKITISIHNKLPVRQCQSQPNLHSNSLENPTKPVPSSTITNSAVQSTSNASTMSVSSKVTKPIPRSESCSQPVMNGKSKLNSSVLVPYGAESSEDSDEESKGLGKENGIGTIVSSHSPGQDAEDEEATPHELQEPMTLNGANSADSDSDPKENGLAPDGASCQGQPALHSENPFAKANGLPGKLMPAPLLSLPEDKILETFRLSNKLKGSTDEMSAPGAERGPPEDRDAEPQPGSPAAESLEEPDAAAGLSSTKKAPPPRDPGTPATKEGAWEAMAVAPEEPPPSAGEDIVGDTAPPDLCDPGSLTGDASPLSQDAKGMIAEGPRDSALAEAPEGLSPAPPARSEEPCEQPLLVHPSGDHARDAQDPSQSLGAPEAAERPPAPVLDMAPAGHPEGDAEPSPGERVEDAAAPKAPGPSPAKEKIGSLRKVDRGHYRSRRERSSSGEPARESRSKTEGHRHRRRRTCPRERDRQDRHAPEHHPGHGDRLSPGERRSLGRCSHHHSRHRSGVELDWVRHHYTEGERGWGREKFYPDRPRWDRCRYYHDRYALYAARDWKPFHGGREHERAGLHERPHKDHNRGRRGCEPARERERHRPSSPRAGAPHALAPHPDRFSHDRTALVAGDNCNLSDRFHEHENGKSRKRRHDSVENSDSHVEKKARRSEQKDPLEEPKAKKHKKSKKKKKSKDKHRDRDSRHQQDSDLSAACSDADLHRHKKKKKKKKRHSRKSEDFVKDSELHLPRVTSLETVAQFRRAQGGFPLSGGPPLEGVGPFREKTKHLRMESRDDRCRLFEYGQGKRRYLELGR
How it was run: (§1)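 HEK293T lysate (495 µg per sample, in Tris/CHAPS/IGEPAL buffer with protease inhibitors) was exposed in triplicate for 3 h to fragment at 200 µM or to vehicle, then to Biotin-Ahx-Ub-VS at 0.5 µM final for 1 h. Labelled DUBs were enriched on NeutrAvidin, digested with LysC and trypsin, and analysed by diaPASEF LC-MS/MS. Spectronaut label-free quantities were normalised to the global median, and values are average log2 ratios of fragment over vehicle from an unpaired t-test. Only proteins with ≥2 unique peptides were used.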

USP46 = USP46 (UniProt P62068)
How it was run: as §1

USP47 = target: T2, USP47 (UniProt Q96K76)
T2 sequence (whole entry): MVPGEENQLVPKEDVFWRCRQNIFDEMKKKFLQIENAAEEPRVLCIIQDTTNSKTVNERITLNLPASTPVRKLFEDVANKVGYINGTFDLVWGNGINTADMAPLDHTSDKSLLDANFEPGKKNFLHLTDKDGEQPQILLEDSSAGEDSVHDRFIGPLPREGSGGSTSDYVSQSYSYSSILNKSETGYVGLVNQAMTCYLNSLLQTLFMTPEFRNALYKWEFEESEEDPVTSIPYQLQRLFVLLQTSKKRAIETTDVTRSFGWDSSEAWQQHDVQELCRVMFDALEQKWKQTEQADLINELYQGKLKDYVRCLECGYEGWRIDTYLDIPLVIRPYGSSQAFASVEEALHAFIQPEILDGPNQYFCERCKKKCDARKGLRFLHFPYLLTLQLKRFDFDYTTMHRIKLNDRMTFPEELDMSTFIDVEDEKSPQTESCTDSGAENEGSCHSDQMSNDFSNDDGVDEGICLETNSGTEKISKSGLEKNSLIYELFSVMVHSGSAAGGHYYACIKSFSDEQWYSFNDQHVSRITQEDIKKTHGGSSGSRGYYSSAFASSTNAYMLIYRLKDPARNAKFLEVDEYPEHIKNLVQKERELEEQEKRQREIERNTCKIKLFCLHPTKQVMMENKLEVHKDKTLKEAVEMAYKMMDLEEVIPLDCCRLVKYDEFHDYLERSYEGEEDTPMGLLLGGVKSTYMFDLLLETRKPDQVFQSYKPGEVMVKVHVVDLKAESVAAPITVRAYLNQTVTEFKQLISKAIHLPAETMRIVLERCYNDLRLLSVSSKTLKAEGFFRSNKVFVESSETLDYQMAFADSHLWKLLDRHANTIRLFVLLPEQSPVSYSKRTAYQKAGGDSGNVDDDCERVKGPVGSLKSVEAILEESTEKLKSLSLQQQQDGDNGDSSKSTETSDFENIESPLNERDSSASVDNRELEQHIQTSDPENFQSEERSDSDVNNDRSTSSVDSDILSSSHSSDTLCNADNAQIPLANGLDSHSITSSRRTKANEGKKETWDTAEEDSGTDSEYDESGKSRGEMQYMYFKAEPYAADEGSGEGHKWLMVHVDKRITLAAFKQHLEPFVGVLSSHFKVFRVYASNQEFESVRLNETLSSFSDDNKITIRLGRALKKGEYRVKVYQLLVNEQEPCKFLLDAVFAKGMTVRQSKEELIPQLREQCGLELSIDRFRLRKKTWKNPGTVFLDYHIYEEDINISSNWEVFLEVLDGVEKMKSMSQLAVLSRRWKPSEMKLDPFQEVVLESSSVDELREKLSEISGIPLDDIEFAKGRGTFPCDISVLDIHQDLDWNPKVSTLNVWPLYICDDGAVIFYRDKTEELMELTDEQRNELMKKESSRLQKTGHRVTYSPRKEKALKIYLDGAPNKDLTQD
How it was run: as §1

USP48 = target: T3, USP48 (UniProt Q86UV5)
T3 sequence (whole entry): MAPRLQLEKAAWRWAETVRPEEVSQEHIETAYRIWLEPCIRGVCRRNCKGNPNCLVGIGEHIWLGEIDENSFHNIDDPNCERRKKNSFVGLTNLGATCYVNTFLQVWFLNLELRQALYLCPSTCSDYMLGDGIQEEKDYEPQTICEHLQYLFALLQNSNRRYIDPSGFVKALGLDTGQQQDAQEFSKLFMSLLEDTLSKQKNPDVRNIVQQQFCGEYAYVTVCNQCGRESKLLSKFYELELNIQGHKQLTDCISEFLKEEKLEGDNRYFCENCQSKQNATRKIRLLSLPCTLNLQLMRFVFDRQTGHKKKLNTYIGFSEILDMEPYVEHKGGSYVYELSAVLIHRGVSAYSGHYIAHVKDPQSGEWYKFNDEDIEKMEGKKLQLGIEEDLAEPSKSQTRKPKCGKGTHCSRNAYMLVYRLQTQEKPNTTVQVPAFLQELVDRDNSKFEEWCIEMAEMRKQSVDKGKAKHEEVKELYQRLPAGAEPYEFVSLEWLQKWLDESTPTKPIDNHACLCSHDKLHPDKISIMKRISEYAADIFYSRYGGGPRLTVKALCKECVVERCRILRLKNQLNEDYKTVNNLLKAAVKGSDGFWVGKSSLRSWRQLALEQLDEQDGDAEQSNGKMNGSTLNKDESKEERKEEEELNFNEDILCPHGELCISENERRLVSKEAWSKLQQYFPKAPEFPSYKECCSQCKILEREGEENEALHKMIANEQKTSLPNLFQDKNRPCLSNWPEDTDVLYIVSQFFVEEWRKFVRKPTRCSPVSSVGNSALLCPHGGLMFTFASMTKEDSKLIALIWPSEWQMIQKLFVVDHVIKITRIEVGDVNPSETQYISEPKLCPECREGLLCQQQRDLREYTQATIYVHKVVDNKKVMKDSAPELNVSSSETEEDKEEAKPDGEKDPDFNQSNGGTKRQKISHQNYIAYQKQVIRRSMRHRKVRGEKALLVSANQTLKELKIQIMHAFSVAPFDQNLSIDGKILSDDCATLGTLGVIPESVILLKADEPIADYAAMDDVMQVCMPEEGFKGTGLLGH
How it was run: as §1

USP5 = target: T4, USP5 (UniProt P45974)
T4 sequence (whole entry): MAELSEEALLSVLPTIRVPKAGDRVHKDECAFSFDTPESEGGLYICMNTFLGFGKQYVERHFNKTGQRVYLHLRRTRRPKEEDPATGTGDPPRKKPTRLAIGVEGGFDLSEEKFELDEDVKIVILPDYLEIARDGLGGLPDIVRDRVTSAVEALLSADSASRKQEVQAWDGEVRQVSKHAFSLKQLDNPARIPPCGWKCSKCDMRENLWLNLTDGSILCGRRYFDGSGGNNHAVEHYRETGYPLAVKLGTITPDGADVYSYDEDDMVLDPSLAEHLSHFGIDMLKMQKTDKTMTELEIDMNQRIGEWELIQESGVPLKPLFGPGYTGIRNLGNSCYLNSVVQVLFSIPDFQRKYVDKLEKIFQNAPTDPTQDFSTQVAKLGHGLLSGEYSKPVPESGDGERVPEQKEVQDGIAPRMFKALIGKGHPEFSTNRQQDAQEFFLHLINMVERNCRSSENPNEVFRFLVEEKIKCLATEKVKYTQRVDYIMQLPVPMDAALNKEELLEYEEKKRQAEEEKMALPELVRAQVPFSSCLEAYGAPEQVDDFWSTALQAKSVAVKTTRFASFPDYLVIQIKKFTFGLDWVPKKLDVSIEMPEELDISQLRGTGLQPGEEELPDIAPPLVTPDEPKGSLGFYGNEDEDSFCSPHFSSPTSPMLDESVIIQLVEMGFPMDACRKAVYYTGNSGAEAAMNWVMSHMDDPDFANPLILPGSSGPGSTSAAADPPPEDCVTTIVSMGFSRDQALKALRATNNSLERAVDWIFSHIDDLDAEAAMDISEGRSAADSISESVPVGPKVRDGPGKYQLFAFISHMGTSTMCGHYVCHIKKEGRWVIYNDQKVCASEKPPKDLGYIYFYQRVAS
How it was run: as §1

USP54 = USP54 (UniProt Q70EL1)
How it was run: as §1

USP7 = USP7 (UniProt Q93009)
How it was run: as §1

USP8 = target: T5, USP8 (UniProt P40818)
T5 sequence (whole entry): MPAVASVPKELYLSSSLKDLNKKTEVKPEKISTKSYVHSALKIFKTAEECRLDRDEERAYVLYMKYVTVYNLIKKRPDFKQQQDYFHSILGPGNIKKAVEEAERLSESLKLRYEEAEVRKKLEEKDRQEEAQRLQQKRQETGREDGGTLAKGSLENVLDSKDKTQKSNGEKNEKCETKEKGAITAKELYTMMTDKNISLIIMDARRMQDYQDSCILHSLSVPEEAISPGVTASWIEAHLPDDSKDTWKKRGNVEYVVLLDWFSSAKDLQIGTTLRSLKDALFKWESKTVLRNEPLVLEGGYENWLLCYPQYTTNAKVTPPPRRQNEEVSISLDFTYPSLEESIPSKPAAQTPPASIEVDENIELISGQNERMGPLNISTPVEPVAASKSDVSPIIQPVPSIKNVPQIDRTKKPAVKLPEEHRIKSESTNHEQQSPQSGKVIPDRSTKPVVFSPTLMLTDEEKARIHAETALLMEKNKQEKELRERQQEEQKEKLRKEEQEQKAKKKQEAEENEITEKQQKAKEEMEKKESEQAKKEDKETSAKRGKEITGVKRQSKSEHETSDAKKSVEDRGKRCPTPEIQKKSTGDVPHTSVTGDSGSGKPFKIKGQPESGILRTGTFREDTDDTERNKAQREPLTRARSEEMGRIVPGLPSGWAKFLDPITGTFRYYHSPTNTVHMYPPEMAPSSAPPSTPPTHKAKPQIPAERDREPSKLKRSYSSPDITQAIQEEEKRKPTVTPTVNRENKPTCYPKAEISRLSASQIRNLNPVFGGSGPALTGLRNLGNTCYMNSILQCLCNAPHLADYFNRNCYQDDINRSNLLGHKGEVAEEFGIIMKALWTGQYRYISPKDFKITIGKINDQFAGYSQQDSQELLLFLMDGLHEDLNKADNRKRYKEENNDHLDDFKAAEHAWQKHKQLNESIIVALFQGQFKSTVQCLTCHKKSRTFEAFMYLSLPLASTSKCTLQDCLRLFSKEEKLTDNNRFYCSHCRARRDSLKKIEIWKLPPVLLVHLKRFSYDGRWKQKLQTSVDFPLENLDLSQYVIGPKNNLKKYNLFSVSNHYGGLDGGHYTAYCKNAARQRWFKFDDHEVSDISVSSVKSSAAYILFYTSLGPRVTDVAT
How it was run: as §1

Measured: log2 ratio of Biotin-Ahx-Ub-VS probe labelling

Chain of USP7 (Q93009 whole entry, looked up): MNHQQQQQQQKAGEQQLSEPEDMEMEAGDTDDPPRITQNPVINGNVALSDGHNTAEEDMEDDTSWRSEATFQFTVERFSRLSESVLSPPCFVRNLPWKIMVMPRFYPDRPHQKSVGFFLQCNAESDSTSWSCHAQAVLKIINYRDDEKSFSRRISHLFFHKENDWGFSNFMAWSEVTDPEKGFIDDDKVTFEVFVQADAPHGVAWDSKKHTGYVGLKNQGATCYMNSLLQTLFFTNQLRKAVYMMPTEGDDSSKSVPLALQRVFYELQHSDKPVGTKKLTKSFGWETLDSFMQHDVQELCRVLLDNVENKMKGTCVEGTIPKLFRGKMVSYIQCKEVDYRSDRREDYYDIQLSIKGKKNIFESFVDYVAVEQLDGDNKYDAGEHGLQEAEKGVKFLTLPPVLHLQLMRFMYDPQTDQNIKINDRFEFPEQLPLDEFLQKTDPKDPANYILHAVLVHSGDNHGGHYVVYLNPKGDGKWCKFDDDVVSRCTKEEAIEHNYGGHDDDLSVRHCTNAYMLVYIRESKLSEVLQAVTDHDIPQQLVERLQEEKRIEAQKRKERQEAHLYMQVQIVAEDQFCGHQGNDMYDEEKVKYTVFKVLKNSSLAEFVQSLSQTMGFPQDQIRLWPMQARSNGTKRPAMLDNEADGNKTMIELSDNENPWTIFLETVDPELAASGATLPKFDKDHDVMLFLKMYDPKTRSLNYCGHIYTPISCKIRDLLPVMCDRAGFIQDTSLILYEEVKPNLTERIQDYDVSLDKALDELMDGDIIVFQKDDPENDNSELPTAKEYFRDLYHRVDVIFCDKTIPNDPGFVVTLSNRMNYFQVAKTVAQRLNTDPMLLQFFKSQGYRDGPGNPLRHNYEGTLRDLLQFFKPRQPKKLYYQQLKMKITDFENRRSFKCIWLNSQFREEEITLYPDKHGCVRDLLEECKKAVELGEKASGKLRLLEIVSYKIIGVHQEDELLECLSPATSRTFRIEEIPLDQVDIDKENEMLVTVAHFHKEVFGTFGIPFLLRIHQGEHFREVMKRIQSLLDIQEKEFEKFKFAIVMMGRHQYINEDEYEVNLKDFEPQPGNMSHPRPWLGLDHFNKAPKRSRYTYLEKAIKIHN
Chain of USP46 (P62068 whole entry): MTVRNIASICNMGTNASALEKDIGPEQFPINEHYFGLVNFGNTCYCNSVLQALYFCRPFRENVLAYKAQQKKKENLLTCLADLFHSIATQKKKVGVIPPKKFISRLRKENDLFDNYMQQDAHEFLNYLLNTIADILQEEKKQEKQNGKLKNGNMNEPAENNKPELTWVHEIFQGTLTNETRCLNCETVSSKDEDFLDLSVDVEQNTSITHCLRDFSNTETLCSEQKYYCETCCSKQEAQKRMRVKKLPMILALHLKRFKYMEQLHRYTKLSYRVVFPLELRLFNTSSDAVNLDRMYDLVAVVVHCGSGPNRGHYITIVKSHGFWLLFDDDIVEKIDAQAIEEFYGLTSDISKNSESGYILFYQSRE
Chain of USP54 (Q70EL1 whole entry): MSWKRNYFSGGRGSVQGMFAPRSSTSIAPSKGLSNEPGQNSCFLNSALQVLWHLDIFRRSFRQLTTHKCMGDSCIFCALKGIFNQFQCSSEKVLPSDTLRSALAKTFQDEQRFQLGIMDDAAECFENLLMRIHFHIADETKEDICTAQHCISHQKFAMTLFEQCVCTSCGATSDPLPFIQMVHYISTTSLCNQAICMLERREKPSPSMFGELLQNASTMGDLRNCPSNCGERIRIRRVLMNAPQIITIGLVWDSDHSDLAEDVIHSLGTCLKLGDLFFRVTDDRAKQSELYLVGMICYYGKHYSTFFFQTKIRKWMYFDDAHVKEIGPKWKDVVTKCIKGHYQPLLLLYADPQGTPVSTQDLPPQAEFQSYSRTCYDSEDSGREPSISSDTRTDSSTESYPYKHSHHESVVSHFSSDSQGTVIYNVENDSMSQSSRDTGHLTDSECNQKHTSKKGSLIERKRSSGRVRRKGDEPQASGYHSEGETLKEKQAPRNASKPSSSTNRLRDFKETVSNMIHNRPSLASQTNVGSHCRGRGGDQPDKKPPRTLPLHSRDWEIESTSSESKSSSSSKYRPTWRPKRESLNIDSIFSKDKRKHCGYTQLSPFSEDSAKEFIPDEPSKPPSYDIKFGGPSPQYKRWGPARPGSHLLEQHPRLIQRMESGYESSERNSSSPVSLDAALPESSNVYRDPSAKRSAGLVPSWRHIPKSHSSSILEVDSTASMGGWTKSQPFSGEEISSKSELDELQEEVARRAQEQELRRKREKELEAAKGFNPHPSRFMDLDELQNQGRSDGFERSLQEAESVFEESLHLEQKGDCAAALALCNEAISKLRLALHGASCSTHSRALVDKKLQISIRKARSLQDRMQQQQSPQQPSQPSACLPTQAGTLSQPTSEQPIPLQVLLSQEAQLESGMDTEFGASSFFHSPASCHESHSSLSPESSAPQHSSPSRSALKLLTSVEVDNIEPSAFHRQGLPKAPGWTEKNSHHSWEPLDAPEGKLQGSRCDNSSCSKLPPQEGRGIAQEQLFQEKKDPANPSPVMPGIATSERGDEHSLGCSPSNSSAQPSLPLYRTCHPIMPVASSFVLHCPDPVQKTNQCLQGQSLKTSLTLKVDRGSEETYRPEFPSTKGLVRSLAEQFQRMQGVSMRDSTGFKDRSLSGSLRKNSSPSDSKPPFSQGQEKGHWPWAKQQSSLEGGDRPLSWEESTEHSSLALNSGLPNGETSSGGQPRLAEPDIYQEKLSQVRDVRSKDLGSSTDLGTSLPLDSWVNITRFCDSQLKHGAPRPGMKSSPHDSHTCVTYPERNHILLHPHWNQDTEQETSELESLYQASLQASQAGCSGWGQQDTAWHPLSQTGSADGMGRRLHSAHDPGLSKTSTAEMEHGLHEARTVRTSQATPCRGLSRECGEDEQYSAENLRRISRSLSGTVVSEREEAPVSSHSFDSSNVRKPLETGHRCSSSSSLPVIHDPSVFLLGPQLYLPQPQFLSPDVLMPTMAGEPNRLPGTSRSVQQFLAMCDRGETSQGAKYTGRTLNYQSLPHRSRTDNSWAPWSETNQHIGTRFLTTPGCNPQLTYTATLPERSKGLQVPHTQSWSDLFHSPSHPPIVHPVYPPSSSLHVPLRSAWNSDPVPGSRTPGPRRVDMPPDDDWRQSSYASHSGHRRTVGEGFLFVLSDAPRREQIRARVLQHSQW

O=C(CCl)N1c2ccccc2NC(=O)C12CCCC2
active: USP48 -1.04 | USP7 -2.11
inactive: USP42 0.622 | USP46 -0.278 | USP47 0.0188 | USP5 0.581 | USP54 -0.355 | USP8 0.279
